Several values for one entry are separate records, joined by “and”; a condition that tells them apart may be missing. Equal entries are not always repeated. Compounds without any hit were thinned out: in the full panel of roughly 83,000, 20% have a hit.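 Results are percent growth after 48 hours of single-concentration exposure. 100 means growth as in untreated cells, lower positive values show inhibition; negative values down to -100 show cell death.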 Values without a mark were called inactive. Activity calls are given as the source filed them. How the source made its calls: active means growth percent below 10; inactive means the rest.
Each compound was assayed on MALME-3M melanoma (assay: NCI-60 one-dose screen, 48 h (100 = growth as untreated, 0 = no growth, -100 = all killed)). Conditions: 10 µM unless noted.

SMILES	growth [%]
CCOc1cccc(/C(N)=N/C(N)=N/c2nc3ccccc3s2)c1	115
O=C(CCl)Nc1ccc(NC(=O)c2cc(Cl)ccc2O)c(Cl)c1	81.8
Clc1ccc(CSc2nnc(-c3ccc(Cl)cc3)n2-c2ccccc2)cc1	86.3
CC(C)(C)OC(=O)NCc1ccc(CNc2c([N+](=O)[O-])cnc3ccccc23)cc1	86.4
NS(=O)(=O)c1ccc(Nc2nc(N/N=C/c3ccc4c(c3)OCO4)nc(Nc3ccccc3)n2)cc1	58.6
Cc1cc(=O)oc2cc(OCCCOc3ccc(/C=C/C(=O)Nc4ccc(Br)cc4)cc3)ccc12	40.4
CNC(=O)c1cc(N2CCc3cc(NC(=O)Nc4ccc(N5CCOCC5)c(C(F)(F)F)c4)ccc32)ccn1	25.8

Each compound was assayed on MDA-MB-231 breast in the same assay as above. Conditions: 10 µM unless noted.

SMILES	growth
Cc1ccc2c(n1)C(=O)C(Cl)=C(Nc1ccc(C#N)cc1)C2=O	92.3%
CC(C)(O)c1cncc(-c2ccc3ncc(C#N)c(N4CCc5cc(F)c(Cl)cc54)c3c2)c1	20.4%
O=c1c2ccccc2cc2n1CCN=C2c1ccccc1	96.2%
O=C(CN1CCN(c2cc(=O)[nH]c3ccc(F)cc23)CC1)N(c1ccccc1)c1ccccc1	98.1%
CCc1cc(OC(=O)N2CCC(N3CCCCC3)CC2)ccc1Nc1cc(-c2ccc(-n3cccn3)cc2)[nH]n1	59.5%
CCCC/C(=C\c1ccc(O)c(O)c1)C(=O)NC(Cc1ccccc1)C(=O)C(=O)NCCc1ccc(OC)cc1 (configuration not stated)	92.1%
CN(C)c1ccc(-c2cc(-c3c[nH]c4ccccc34)nc(N)c2C#N)cc1	36%
COc1cc(C(=O)c2cc(C(C)=O)c3ccc(C)cn23)cc(OC)c1OC	55.2%
CCOC(=O)c1ccccc1NC1=C(Cl)C(=O)c2nc(C)ccc2C1=O	90.3%
CN(C)S(=O)(=O)c1ccc(-c2nc(C(Cl)Cl)nc3cc(-c4ccccc4)nn23)cc1	48.8%
CN1CCN(c2ccc(Nc3nc(NCCCNS(=O)(=O)c4ccc(Cl)cc4)c4sccc4n3)cc2)CC1	9.29% (active)
O=C1[C@@H]2Cc3c([nH]c4ccccc34)[C@H](c3ccc(Cl)cc3)N2C(=O)CN1C1CCN(Cc2ccccc2)CC1	68.6%
CN1CCN(CCNc2nc(-c3cccc(NS(=O)(=O)c4cccc5c(N(C)C)cccc45)c3)cs2)CC1	64.8%
C#C[C@]1(O)CC[C@H]2[C@@H]3CC=C4c5sc(Nc6ncccc6C)nc5CC[C@]4(C)[C@H]3CC[C@@]21C	12.8%
CC(=O)N(O)CCCCCNC(=O)CCC(=O)N(O)CCCCCNC(=O)CCC(=O)N(O)CCCCCN(CCCCCCCCCC[P+](c1ccccc1)(c1ccccc1)c1ccccc1)CCCCCCCCCC[P+](c1ccccc1)(c1ccccc1)c1ccccc1	16.4%
O=C1Nc2ccccc2/C1=N\c1nnc(-c2ccccc2)o1	82.9%
CCCCCCCCCC(=O)NC(C)(C)C(=O)N1CCC[C@H]1C(=O)N[C@@H](CC(C)C)C(=O)N[C@@](C)(CC)C(=O)N[C@@H](CCC(N)=O)C(=O)N[C@H](CCC(N)=O)C(=O)NC(C)(C)C(=O)NC(C)(C)C(=O)N[C@@H](CCC(N)=O)C(=O)N[C@H](CC(C)C)C(=O)N[C@H](CO)CC(C)C	-92.8% (active) and -95.8% (active)
Fc1cccc(Cl)c1/C=N/Nc1nc(N/N=C/c2c(F)cccc2Cl)nc(N2CCCCC2)n1	42.1%
Cc1ccc(/C(N)=N/C(N)=N/c2nc3ccccc3s2)cc1	89.9%
CCc1cc2c(cc1Cl)nc1c(=O)[nH]c(=O)nc-1n2CCOCC(C)(C)C	67.2%

SMILES	growth
Cc1csc(/N=C(N)/N=C(\N)c2cccc(Br)c2)n1	96%
Brc1cccc(-c2cc(-c3cnc4c(c3)OCCO4)n[nH]2)c1	68.8%
CN(C)CC(=O)Nc1nc(-c2cccc(NS(=O)(=O)c3cccc4c(N(C)C)cccc34)c2)cs1	83.8%
O=C(/C=C/c1cc(Cl)ccc1Cl)Nc1ncc(Cc2ccc(Cl)cc2)s1	6.75% (active)
Nc1ncc(-c2ccc3ncnc(NCc4ccccc4)c3c2)cn1	39.8%
Cc1ccc(-c2cc3nc(C(Cl)Cl)nc(-c4ccc(S(=O)(=O)N(C)C)cc4)n3n2)cc1	95.1%
CCN(CC)CCOc1ccc(C(=C(c2ccccc2)C2CCCC2)c2ccc(OCCN(CC)CC)cc2)cc1	24.7%
COC(=O)c1cccc(NC2=C(Cl)C(=O)c3nc(C)ccc3C2=O)c1	62.6%
COc1cc(/C=N\NC(=O)c2ccc3nc(-c4ccc(Br)cc4)[nH]c3c2)cc(OC)c1OC	101%
NC1=NC2(CCCC2)N(c2ccc(S(=O)(=O)Nc3nccs3)cc2)C(N)=N1	100%
N#C/C(=N\Nc1ccc(F)cc1)C(=O)Nc1cc(-c2ccccc2)nn1-c1ccccc1	-6.26% (active)
Cc1ccc(S(=O)(=O)c2nc(-c3ccc(F)cc3)oc2S(C)(=O)=O)cc1	65%
CC(O)c1cccc(/C(N)=N/C(N)=N/c2nc3ccccc3s2)c1 (configuration not stated)	94.9%
CCOc1cccc(/C(N)=N/C(N)=N/c2nc3ccccc3s2)c1	74.3%
O=C(CCl)Nc1ccc(NC(=O)c2cc(Cl)ccc2O)c(Cl)c1	87.6%
Clc1ccc(CSc2nnc(-c3ccc(Cl)cc3)n2-c2ccccc2)cc1	77.7%
CC(C)(C)OC(=O)NCc1ccc(CNc2c([N+](=O)[O-])cnc3ccccc23)cc1	72.8%
NS(=O)(=O)c1ccc(Nc2nc(N/N=C/c3ccc4c(c3)OCO4)nc(Nc3ccccc3)n2)cc1	59.6%
Cc1cc(=O)oc2cc(OCCCOc3ccc(/C=C/C(=O)Nc4ccc(Br)cc4)cc3)ccc12	70.5%
CNC(=O)c1cc(N2CCc3cc(NC(=O)Nc4ccc(N5CCOCC5)c(C(F)(F)F)c4)ccc32)ccn1	47.6%
